Results with a measured potency or affinity are listed apart. Calls of active or inactive are those of the source. The rule behind the calls is not given here.

This assay is described as follows: VEEV TC-83 cytopathic effect inhibitors, confirmation, cell-based, set 4 (AID 624063). Conditions: VEEV TC-83 infected cells; series mostly up to 25 µM.
With `CCN1CCN(Cc2nc3ccc(C(F)(F)F)cc3c(=O)n2-c2ccccc2F)CC1`, the compound was classed as inactive.

On to `O=C(NCc1ccco1)C1CCN(C(=O)c2cc3sccc3n2Cc2ccc(F)cc2)CC1`, for which the compound was called inactive.

As for `CCN1CCN(Cc2nc3ccccc3c(=O)n2-c2ccccc2F)CC1`, the compound was called inactive. In the case of `CC(C)(C)OC(=O)N1CCN(Cc2nc3ccc([N+](=O)[O-])cc3c(=O)n2-c2ccccc2F)CC1` it was “inactive”.

(Values after PubChem BioAssay AID624063 (Southern Research Specialized Biocontainment Screening …, 2012).)
